This passage reports growth results from PubChem BioAssay (NCI).

This is part of a sample that, as a whole, favours compounds with a hit. Of some 83,000 tested, about 20% had one in any assay.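 48-hour exposure, single concentration, 96-well plates; percent growth endpoint where 0 means no net growth. Active: below 10.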 Active and inactive are the calls of the source.

In the assay the test system is A549/ATCC NSCLC. Put plainly: NCI-60 one-dose screen, 48 h (100 = growth as untreated, 0 = no growth, -100 = all killed). Conditions: 10 µM unless noted. The procedure: Growth inhibition of the A549/ATCC human Non-Small Cell Lung tumor cell line is measured as a screen for anti-cancer activity. Cells are grown in 96 well plates and exposed to the test compound for 48 hours. Compounds are tested at a single concentration, which is 10^-5 M for most compounds. The reported endpoint is percent growth (GI% or GIPRCNT), where numbers from 0 - 100% represent growth inhibition, and numbers from -100% - 0 represent cell death. For example, a value of 40 represents 60% growth inhibition. A value of 0 means no net growth occurred over the course of the experiment. A value of -40 indicates 40% of cells at the beginning of the experiment died by the end of the experiment. A value of -100 means all cells are dead at the end of the experiment.
NCI-60 Human Tumor Cell Lines Screen was performed using the standard one-dose NCI protocol, which is described in more detail at https://dtp.cancer.gov/discovery_development/nci-60/default.htm.
Compounds with GIPRCNT values below 10 were considered active. Activity score was based on GIPRCNT using the following formula: […]
Score is 0 for GIPRCNT values of 100 or above, 50 for GIPRCNT values of 0, and 100 for GIPRCNT values of -100.
In the case of `Cc1nn(-c2ccccc2)cc1/C=N/Nc1nc(Nc2ccccc2)nc(Nc2ccc(S(N)(=O)=O)cc2)n1`, the growth is -28.7% (active).
As to `CN(c1ccc(Br)cc1)S(=O)(=O)c1ccc(-c2cnc(C3CC3)o2)cc1`, the growth is 26.3% (inactive).
Turning to `CCCCCCNC(=O)Oc1ccc(/C(=C(\C)c2ccc(Cl)cc2)c2ccc(OCCN(C)C)cc2)cc1`, the growth was 72.7% (inactive).
The value for `COc1ccc(/C=N\NC(=O)c2ccc3nc(-c4ccc(Br)cc4)[nH]c3c2)cc1` was 23.8% (inactive); that for `Cc1ccc(Nc2ncnc3c2c(C)nn3-c2ccc([N+](=O)[O-])cc2)cc1` was 45.1% (inactive).
In the case of `CC(C)=CCc1c(O)c(CC=C(C)C)c2c(c1O)C(=O)C1=C[C@@H]3C[C@H]4C(C)(C)O[C@@](C/C=C(\C)C(=O)O)(C3=O)[C@@]14O2`, the growth was 4.97% (active).
`CCCC(=O)NC(c1cccnc1)c1cc(C(C)=O)c2cccnc2c1O` (stereo not given): the growth was 18.9% (inactive).
The value for `C#C[C@]1(O)CC[C@H]2[C@@H]3CC=C4c5sc(C6CCOCC6)nc5CC[C@]4(C)[C@H]3CC[C@@]21C` was 73.2% (inactive).
With `CCCCCCNC(=O)Oc1ccc(/C(=C(/C)c2ccc(Cl)cc2)c2ccc(OCCN3CCCC3)cc2)cc1`, the growth is 53.4% (inactive).
The value for `O=C(Nc1cccc(-c2nc(-c3ccc(NC(=O)c4cccs4)cc3Cl)no2)c1)Nc1ccc(NC(=O)C2CC2)c(C(F)(F)F)c1` was -27.7% (active); that for `CC1OC(O[C@@H]2[C@H](O)C(CO)OC(O[C@H]3COC(O[C@H]4CC[C@]5(C)[C@H]6CC[C@]78OC[C@@]9(CC[C@](C)(C=O)C[C@H]97)C(=O)C[C@@]8(C)[C@]6(C)CC[C@H]5C4(C)C)[C@@H](O)[C@@H]3O)[C@H]2OC2OC[C@@H](O)[C@@H](O)[C@@H]2O)[C@@H](O)[C@@H](O)[C@H]1O` (stereo not given in full) was 90.6% (inactive).
As for `Cc1ccc(/C=C/c2nn3c(-c4ccco4)nnc3s2)cc1`, the growth is 97.8% (inactive).
Take `C#C[C@]1(O)CC[C@H]2[C@@H]3CC=C4c5sc(-c6ccccn6)nc5CC[C@]4(C)[C@H]3CC[C@@]21C`: the growth is 85.7% (inactive).
Consider `Cc1ccc(-c2cc3nc(C(Cl)Cl)nc(-c4ccccc4)n3n2)cc1`, for which the growth is 77.5% (inactive).
`Cc1cc(NS(=O)(=O)c2ccc(-c3cnc(C4CC4)o3)cc2)ccc1I`: the growth was 48.1% (inactive).
As to `COc1ccc(N2C(=O)c3cc(OC)c(OC)cc3NC2SCc2ccccc2)cc1` (stereo not given), the growth is 110% (inactive).
As to `O=C(COc1ccc(C2SCC(=O)N2c2ccc(F)cc2)cc1)c1ccccc1` (stereo not given), the growth is 87.9% (inactive).
The value for `C#Cc1ccc(NC(=O)c2ccc(/C=C/C(=O)c3nccn3C)cc2)c(F)c1` was 19.9% (inactive).
The same measure for `Oc1ccc(CSc2nnc(-c3ccncc3)n2-c2ccccc2)c2cccnc12`: 25.5% (inactive); for `CC(=O)Nc1cccc(-n2cnc3cc(-c4ccc(O)cc4)ccc32)c1`: 50.4% (inactive); for `C=CCn1c(SCC(=O)Nc2cccc(C(=O)/C=C/c3ccccc3Cl)c2)nc2ccccc2c1=O`: 86.2% (inactive).
Take `COc1ccc(C2C(C#N)=C(N)Oc3c2sc2ccc(C)cc32)cc1` (stereo not given): the growth was 45.6% (inactive).
As for `Cc1cc(C(=O)Nc2ccc(SC#N)cc2)c(C)o1`, the growth is 82.4% (inactive).
The same measure for `COc1ccc2c(C3=C(c4c[nH]c5ccccc45)C(=O)N(O)C3=O)coc2c1`: 96.6% (inactive); for `CCN1C(=O)N(CC)C2SC(N/N=C/c3ccccc3F)=NC21` (stereo not given): 27.3% (inactive).
For `C=C1C(=O)O[C@@H]2C[C@@H](C)[C@H](OC)CC(=O)[C@](C)(OC(C)=O)C[C@H](OC(=O)/C(C)=C\C)[C@@H]12`, the growth was 100% (inactive).
Turning to `Cc1cc(O)c2c(c1)C(=O)C(c1c(C)cc3c(c1O)C(=O)C=CC3=O)=CC2=O`, the growth was 98.6% (inactive).
With `COc1cc2cc(Oc3ccc(NC(=O)Nc4cccc(C(F)(F)F)c4)cc3)c(C)nc2cc1OCCN(C)C`, the growth is 96.7% (inactive).
On to `COc1cc(/C=C/C(=O)c2ccc(NC(=O)COc3cccc4cccnc34)cc2)cc(OC)c1OC`, for which the growth is 87.1% (inactive).
As for `c1cncc(-c2cn3nc(-c4c[nH]c5ccccc45)sc3n2)c1`, the growth is 57.8% (inactive).
`COc1cc(OC)c(S(N)(=O)=O)cc1C(=O)/C=C/c1ccccc1`: the growth was 57.1% (inactive).
`CCOC(=O)c1c(NC(=O)c2ccc(C(C)(C)C)cc2)sc2cc(OCCN3CCCCC3)ccc12`: the growth was 77% (inactive).
With `Fc1ccc(-c2cc3nc(C(Cl)Cl)nc(-c4cccs4)n3n2)cc1`, the growth is -14.2% (active).
`O=[N+]([O-])c1ccc(-c2nnc(SCc3ccc(O)c4ncccc34)o2)cc1`: the growth was 25.8% (inactive).
Turning to `Cn1cc(-c2nn3cc(-c4cccnc4)nc3s2)c2cc(F)ccc21`, the growth was 94.4% (inactive).
As to `NCCN1CCN(c2nc(-c3ccccc3)nc3nc(-c4ccccc4)oc23)CC1`, the growth was -63.7% (active).
For the molecule `O=C1/C(=C/c2ccccc2[N+](=O)[O-])Oc2ccc(O)cc21`, the growth was 84.8% (inactive).
Take `Cc1cc(=O)n2nc(-c3c[nH]c4ccccc34)sc2n1`: the growth is 96.3% (inactive).
For the molecule `CS(=O)(=O)c1ccc2c(c1)c1c(n2S(=O)(=O)c2ccc(Cl)cc2)CCCC1`, the growth was 48.7% (inactive).
Consider `CCCCCCNC(=O)Oc1ccc(/C(=C(\C)c2ccc(OC)cc2)c2ccc(OCCN(C)C)cc2)cc1`, for which the growth is 74.7% (inactive).
